Screening data deposited in PubChem by The Scripps Research Institute Molecular Screening Center.
M1 ag: activates human CHRM1 receptor. CHO-K1 hM1, Fluo-8 calcium fluorescence, agonist mode; 0% DMSO, 100% acetylcholine EC100. activation, % at 3 µM. actives 0.33% (n = 360,000). AID 588814;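 active = activation above the run's mean compound activation plus 3 SD, cut at about 16% in these data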;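 also: peak over basal fluorescence ratio within a 140 s kinetic read after compound addition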
Target sequence (P11229 whole entry, looked up): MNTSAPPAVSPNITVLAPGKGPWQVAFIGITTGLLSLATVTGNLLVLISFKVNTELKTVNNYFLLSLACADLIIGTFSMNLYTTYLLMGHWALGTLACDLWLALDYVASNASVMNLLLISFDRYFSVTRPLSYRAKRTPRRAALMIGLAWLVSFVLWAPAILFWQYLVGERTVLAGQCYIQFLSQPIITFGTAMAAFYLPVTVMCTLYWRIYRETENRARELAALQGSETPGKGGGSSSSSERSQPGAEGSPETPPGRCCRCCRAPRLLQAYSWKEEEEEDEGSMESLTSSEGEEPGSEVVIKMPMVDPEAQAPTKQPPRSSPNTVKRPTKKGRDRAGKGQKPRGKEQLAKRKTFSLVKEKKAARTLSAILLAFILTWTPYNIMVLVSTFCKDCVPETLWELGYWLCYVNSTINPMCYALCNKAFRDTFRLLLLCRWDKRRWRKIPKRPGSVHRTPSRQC
M1 antag: blocks human M1 muscarinic receptor; P11229; CHO-K1 hM1, Fluo-8 calcium fluorescence, ACh EC80 antagonist; inhibition, % at 3 µM; actives 1.3% (n = 360,000); AID 588852;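 active = percent inhibition above its own plate's cutoff, namely the mean of that plate's compound wells plus 3 SD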;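 also: peak over basal fluorescence ratio during 140 s after agonist addition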
M1 PAM parental: nonselective activator or artifact in parental CHO-K1 calcium assay | ATP EC20, Fluo-8 calcium fluorescence; 0% at ATP EC20, 100% at ATP max | activation, % at 3 µM | actives 0.02% (n = 360,000);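 active = activation above the run cutoff, the mean activation of all test compounds plus 3 SD, cut at about 40% in these data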;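 also: peak over basal fluorescence ratio in a 140 s read after ATP addition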
CHO-K1 Ca antag: nonselective inhibitor or artifact in parental CHO-K1 cells. ATP-induced calcium, Fluo-8 fluorescence. actives 0.6% (n = 360,000). inhibition, % at 3 µM;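 active = inhibition above a per-plate cutoff, the plate's mean sample inhibition plus 3 SD, cut at about 24% in these data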
M1 ag parental: counter-screen for M1 agonists: effect in parental CHO-K1 cells. actives 0.48% (n = 360,000). activation, % at 3 µM. Fluo-8 calcium fluorescence; scaled to maximal ATP response, vehicle zero. AID 602248; in the data active = activation above about 15%;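 also: untransfected CHO-K1 host cells lacking M1 receptor as counterscreen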
CHRM1 PAM: human CHRM1 positive allosteric modulation. P11229. CHO-K1 hM1, Fluo-8 calcium fluorescence, ACh EC20; 0% = ACh EC20, 100% = maximal ACh. activation, % at 3 µM. actives 0.088% (n = 360,000). AID 588819; in the data active = activation above about 19%, passing the limit was not always enough
A number is an active result; – = inactive; · = no result given. An excerpt weighted towards active compounds, which were near 2.3% of everything screened.

SMILES | M1 ag | M1 antag | M1 PAM parental | CHO-K1 Ca antag | M1 ag parental | CHRM1 PAM
CC1(C)CC(C(CCN(Cc2ccccc2)C(=O)c2ccco2)c2ccc(F)cc2)CCO1 (stereo not drawn) | – | 36 | – | – | – | –
COC(=O)[C@@]1(Cc2ccccc2)[C@H]2C(=O)N(C)C(=O)[C@H]2[C@H]2CN=C(SCC(=O)c3ccccc3)N21 | – | 101.6 | – | – | – | –
Cc1ccc(-n2c(-c3ccccc3)c[n+]3c2CCc2ccccc2-3)c(C)c1 | – | 55 | – | – | – | –
COCCNC(=O)c1ccc(N2CC3CC(C2)c2cccc(=O)n2C3)c(NC(=O)c2ccccc2Cl)c1 (stereo not drawn) | 26 | – | – | – | – | –
CC1CCN(Cc2ccc(NC(=O)CC3Oc4ccccc4NC3=O)cc2)CC1 (stereo not drawn) | – | 99 | – | – | – | –
Cc1cn(CC(=O)N2CCN(c3ccccn3)CC2)c(=O)[nH]c1=O | – | – | – | – | – | –
O=C(NC1CCCCC1)N1CCN(c2ccc([N+](=O)[O-])cc2)CC1 | – | 27.2 | – | – | – | –
CCn1c(CC(=O)Nc2ccc(OC)cc2)nnc1SCC(=O)N1CCOCC1 | – | – | – | – | – | –
CCN1CCN(c2ccc(NC(=O)c3ccc(Cl)c(S(=O)(=O)N4CCCC4)c3)cc2)CC1 | – | 99.5 | – | – | – | –
CCOc1ccc(S(=O)(=O)n2cc(F)c(=O)[nH]c2=O)cc1[N+](=O)[O-] | – | – | – | – | – | –
Cc1ccccc1NC(=O)N1CCCC(c2nc(-c3ccc(C(C)C)cc3)no2)C1 (stereo not drawn) | – | – | – | – | 16.7 | –
COc1ccccc1C(C)NCC(=O)NC(=O)NCc1ccco1 (stereo not drawn) | – | – | – | – | – | –
CC(=O)N1CCN(Cc2nc(C(c3ccccc3)c3ccccc3)no2)CC1 | – | – | – | – | – | –
O=C(NC(c1ccc(F)cc1)c1ccc2ccccc2n1)C1CCN(Cc2ccc3ccccc3n2)CC1 (stereo not drawn) | – | – | – | – | – | –
CCCn1cc(SCC(=O)Nc2cc(C)on2)c2ccccc21 | – | – | – | – | – | –
COc1cc(C2Nc3ccc4ccccc4c3C3=C2C(=O)CC(C)(C)C3)ccc1OC(C)C(=O)O (stereo not drawn) | – | – | – | – | – | –
Brc1ccc(CNc2ccc3ncccc3c2)cc1 | – | 35.9 | – | – | – | –
COc1ccc(Cl)cc1C(=O)NNC(=S)NC(=O)c1ccc(F)c(F)c1 | 37.1 | – | – | – | – | –
CCOCCCNC(=O)c1c(C)[nH]c(C(=O)OCC)c1C | – | – | – | – | – | –
CCc1ccc(S(=O)(=O)NCc2ccc(C(=O)NCCN(Cc3ccccc3)C(C)C)cc2)cc1 | – | 68 | – | – | – | –
O=C1C=C(c2ccc(CO)cc2)C[C@@H](c2ccc3c(c2)OCO3)C1 | – | – | – | – | – | –
CC12CCC(=O)C=C1CCC1C2C(O)CC2(C)C1CCC2(O)C(=O)COC(=O)CCC1CCCC1 (stereo not drawn) | – | 41.4 | – | – | – | –
COc1ccc(-c2c(C(=O)c3ccc(Br)cc3)[nH]c(N)c2C(=O)c2ccccc2)cc1OC | · | · | – | – | – | ·
CCOc1ccc2nc(N(CCN(CC)CC)C(=O)c3ccc([N+](=O)[O-])cc3)sc2c1 | – | 44 | – | – | – | –
Cc1cc2nc(C(C)(C)C)c(Cc3ccccc3C(F)(F)F)n2c(C)c1Br | · | · | – | – | – | ·
SMILES | M1 ag | M1 antag | M1 PAM parental | CHO-K1 Ca antag | M1 ag parental | CHRM1 PAM
CC(C)N(CC#CCC(O)(c1ccccc1)C1CCCC1)CCO (stereo not drawn) | – | 86 | – | – | – | –
CCOC(=O)c1c(C)[nH]c(C(=O)OCC(=O)Nc2sccc2C(N)=O)c1C | – | 31 | – | – | 17 | –
COc1ccc(-c2cc(C(=O)N3CCN(c4ncccn4)CC3)c3ccccc3n2)cc1OC | – | – | – | – | – | –
CCN(CC)C(=O)c1ccc2nc([C@H]3C[C@H](O)[C@@H](CO)O3)[nH]c2c1 | – | – | – | – | – | –
COc1ccccc1NC(=O)c1ccccc1-c1nc(-c2ccccc2OC)no1 | – | 29.3 | – | – | – | –
O=C(NCC1CCN(Cc2ccc(F)cc2)CC1)C1CCCN(c2ncnc3c2nc2n3CCCCC2)C1 (stereo not drawn) | – | 70.0 | – | – | – | –
